WRN helicase inh = qHTS for Inhibitors of WRN Helicase; Bifunctional 3'-5' exonuclease/ATP-dependent helicase WRN (Homo sapiens), Q14191; actives 0.46% (n = 360,000); Potency, µM (titrated, usually from 114 µM), for inactives: at the top dose activity change, negative = inhibition, most hits filed as inhibitors; WRN helicase unwinding, fluorescent forked duplex, kinetic; AID 651768, 2012; note: % is set by controls: 0 for no effect and ±100 for the full control effect; nearly all actives have a fitted effect of over 55% in size
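Enzyme (20 nM final) and test compound sit together 15 min at room temperature before substrate addition. Substrate is a single-forked duplex oligonucleotide (100 nM) labelled with fluorophore and quencher, with 2 mM ATP; helicase unwinding raises red fluorescence, read kinetically.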
Pol iota inh = qHTS for Inhibitors of Polymerase Iota | DNA polymerase iota (Homo sapiens), Q9UNA4 | Pol iota fluorescent replication assay, 10 min | Potency, µM (titrated, usually from 115 µM), inactives show at the highest dose activity, negative = inhibition, most hits filed as inhibitors | actives 1% (n = 390,000) | AID 588590, 2011
Target sequence (Q9UNA4 whole entry, looked up): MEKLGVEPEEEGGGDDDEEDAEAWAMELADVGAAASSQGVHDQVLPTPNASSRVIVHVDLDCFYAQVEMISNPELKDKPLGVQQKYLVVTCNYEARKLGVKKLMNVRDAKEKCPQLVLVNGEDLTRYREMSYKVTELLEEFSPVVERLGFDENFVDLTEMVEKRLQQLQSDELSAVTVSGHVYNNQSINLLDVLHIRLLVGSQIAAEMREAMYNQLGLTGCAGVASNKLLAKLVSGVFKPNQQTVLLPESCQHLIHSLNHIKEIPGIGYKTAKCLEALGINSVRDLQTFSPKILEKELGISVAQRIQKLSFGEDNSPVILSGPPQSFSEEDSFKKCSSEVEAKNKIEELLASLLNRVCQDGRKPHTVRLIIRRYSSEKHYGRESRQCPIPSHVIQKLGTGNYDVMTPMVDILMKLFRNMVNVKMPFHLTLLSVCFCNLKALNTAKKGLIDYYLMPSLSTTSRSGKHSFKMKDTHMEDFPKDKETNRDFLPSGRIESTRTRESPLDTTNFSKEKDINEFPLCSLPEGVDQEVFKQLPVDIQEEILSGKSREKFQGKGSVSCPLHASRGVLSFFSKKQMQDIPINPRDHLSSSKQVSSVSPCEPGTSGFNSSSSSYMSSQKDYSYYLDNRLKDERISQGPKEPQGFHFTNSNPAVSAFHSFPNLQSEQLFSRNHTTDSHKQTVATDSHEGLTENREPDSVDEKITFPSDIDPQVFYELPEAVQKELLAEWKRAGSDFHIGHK
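Fluorescent replication assay read twice, at 0 min and 10 min after adding 50 nM (final) substrate. Enzyme (10 nM) and compounds were first incubated 15 min at room temperature; enzyme-free buffer wells were negative controls.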
Pol kappa inh-1 = qHTS for Inhibitors of Polymerase Kappa; DNA polymerase kappa (Homo sapiens), Q9UBT6; purified Pol kappa, fluorescent DNA synthesis assay, 10 min; Potency, µM (doses to about 107 µM), without a hit: top-dose activity, negative = inhibition, hits mostly inhibitors; actives 0.53% (n = 400,000); note: % is set by controls: 0 for no effect and ±100 for the full control effect
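10 nM Pol kappa preincubated 15 min at room temperature with compounds, then reaction started with substrate at 50 nM final. Fluorescence read kinetically at 0 and 10 min; buffer-only wells served as negative control.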
Pol eta inh-1 = qHTS for Inhibitors of Polymerase Eta. AID 588591, 2011. recombinant Pol eta, fluorescent DNA replication assay. actives 1.2% (n = 390,000). Potency, µM (series often up to 114 µM), for inactives: top-dose activity change, negative = inhibition, actives largely listed as inhibitors; note: % is set by controls: 0 for no effect and ±100 for the full control effect
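Fluorescent replication assay: 50 nM final substrate added after a 15 min room-temperature compound preincubation with 10 nM enzyme. Signal taken at 0 min and again at 10 min.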
FEN1 inhibitor = qHTS Assay for the Inhibitors of Human Flap endonuclease 1 (FEN1); actives 0.35% (n = 390,000); P39748; Potency, µM (doses to about 114 µM), for inactives: at the highest dose activity change, negative = inhibition, actives largely listed as inhibitors; Recombinant FEN1 flap cleavage, fluorescence, 15 min; note: % is set by controls: 0 for no effect and ±100 for the full control effect; nearly all actives have a fitted effect of over 65% in size
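Recombinant FEN1 (10 nM) was preincubated with pin-transferred compounds for 15 min at room temperature, then flap DNA substrate (50 nM final) was added. Plates were read at 0 and 15 min, and normalized concentration–response data were fitted to a four-parameter Hill equation.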
POLB inh = qHTS Assay for Inhibitors of DNA Polymerase Beta | Pol beta primer extension/strand displacement, fluorescence kinetic | P06746 | actives 1.3% (n = 340,000) | AID 485314, 2010 | Potency, µM (series often up to 114 µM), for inactives: at the top dose activity change, negative = inhibition, usual class: inhibitors; note: % is set by controls: 0 for no effect and ±100 for the full control effect
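Values derive from four-parameter Hill fits of normalized kinetic data: reads at 0 and 10 min following addition of 50 nM substrate to 10 nM Pol beta preincubated 15 min with compound.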
Pol kappa inh-2 = qHTS for Inhibitors of Polymerase Kappa: Confirmatory Assay for Cherry-picked Compounds | shares compounds with Pol eta inh-1 | purified Pol-kappa, fluorescent strand-displacement substrate | Potency, µM, hits mostly inhibitors | actives 76% (n = 920) | AID 720501, 2013
Pol eta inh-2 = qHTS for Inhibitors of Polymerase Eta: Confirmatory Assay for Cherry-picked Compounds | shares compounds with Pol eta inh-1 | actives 64% (n = 2,600) | Potency, µM, actives largely listed as inhibitors | Pol eta primer extension, TAMRA/BHQ fluorescence, 10 min | AID 720502, 2013
* hit, by the source's call; ? = inconclusive; . = not tested or not shown; [ ] = dose if it differs, or a comment. This is a sample that favours compounds with a hit; in the whole collection about 2.4% have one here. Calls come from the whole dose curve; as a rule, active = well fitted curve in the direction sought with a large enough effect; inconclusive = small, poorly fitted or top-dose-only effect, or another doubt; inactive = no such curve, though single readings can be large; an effect the other way counts as inactive or inconclusive. Potency is the fitted concentration of half-maximal effect.

SMILES | WRN helicase inh | Pol iota inh | Pol kappa inh-1 | Pol eta inh-1 | FEN1 inhibitor | POLB inh | Pol eta inh-2 | others
CC(=O)c1ccc(S(=O)(=O)Nc2ccc(-n3cnnn3)cc2)cc1 | 4.9%[11.6 µM] | 39.8µM* | -35.2% | 31.6µM* | 5.9% | . | ?
COc1ccc(N(CCCN2C(=O)c3cccc4cccc(c34)C2=O)C(=O)c2ccncc2)cc1 | 6.7% | 12.0% | -3.7% | -4.8% | -13.9% | 0.7% | .
CSCC[C@H](NS(=O)(=O)c1ccc(C(C)=O)cc1)c1nnc2ccccn12 | ? | -21.1% | -19.1% | 14.1µM* | -11.4% | 79.4µM* | 67.5*
CC(C)COC[C@H](CN(Cc1ccccc1)c1ccccc1)N1CCCC1 | . | . | -5.5%[12 µM] | . | . | . | .
C#CCNC(=O)C1=C[C@@H](c2ccccc2)C[C@@H](OCCCCO)O1 | 1.6% | 2.0% | 9.3% | -2.7% | 4.1% | . | .
Nc1ccc(C(CC(=O)O)n2cccc2)cc1 (stereo unspecified) | -5.7%[11.6 µM] | 39.8µM* | 44.7µM* | 25.1µM* | 12.1% | ? | 33.8*
Cc1nnc(SCC2=C(C(=O)O)N3C(=O)C(NC(=O)COc4ccccc4)C3SC2)s1 (stereo unspecified) | ? | ? | 79.4µM* | 10µM* | -18.8% | . | 37.9* | Pol kappa inh-2=?
O=C(N/N=C/c1ccncc1)c1cc([N+](=O)[O-])cc([N+](=O)[O-])c1O | -21.0%[57.1 µM] | ? | -5.2% | 25.1µM* | -11.7% | 0.4% | ?
O=C(Nc1ccc(-c2nc3ccccc3o2)cc1)c1cc(-n2cnnc2)ccc1Cl | -4.4% | -172.7% | -2.8% | -6.7% | -17.9% | -3.0% | .
CCCCCCCCCCCCOC(=O)N1CCN(/[N+]([O-])=N/Oc2ccc([N+](=O)[O-])cc2[N+](C)=O)CC1 | . | 35.0% | 2.7% | . | 2.7% | . | .
COc1ccc(C2/C=C\CN(Cc3ccccc3)C(C)C(=O)N2Cc2ccc(F)cc2)cc1 (stereo unspecified) | . | 15.1% | 0.5% | . | -27.2% | . | .
Cc1noc(NS(=O)(=O)c2ccc(NC(=O)CSc3nnc4c(n3)[nH]c3ccccc34)cc2)c1C | 89.1µM* | ? | ? | 25.1µM* | -0.6% | ? | 23.9*
COc1cc(/C=C2\NC(=S)NC2=O)ccc1OCc1cccc(C(=O)O)c1 | ? | ? | ? | 22.4µM* | -26.3% | ? | 37.9* | Pol kappa inh-2=21.2*
N#CCc1ccc(NC(=O)/C=C/c2ccc([N+](=O)[O-])o2)cc1 | ? | 44.7µM* | ? | 20µM* | 4.1% | ? | ?
Cc1c(C(=O)Nc2cccc(F)c2)oc2c1-c1nn(Cc3c(F)cccc3Cl)cc1CC2 | . | 20.5% | 4.0% | 89.1µM* | 2.9% | 1.3% | . | Pol kappa inh-2=47.4*
Cc1ccn2cc(-c3ccc(O)c(O)c3)nc2c1 | 44.7µM* | 14.1µM* | 20µM* | 22.4µM* | -17.3% | 10µM* | ?
O=C(NCCO)c1cc([N+](=O)[O-])cc2c1C=Cc1ccccc1O2 | 1.1% | 127.3% | -2.4% | -5.9% | -0.4% | 0.3% | .
c1cc2c3c(c1)CCCN3CCC2 | . | 19.3% | 11.9% | . | 11.1% | . | .
O=C(CSc1nc(-c2ccccc2)nc2ccc(F)cc12)Nc1cccc(C(=O)O)c1 | -20.5% | ? | -24.9% | 79.4µM* | ? | ? | . | Pol kappa inh-2=?
CCOc1ccc(C=C2SC(=O)N(CCN)C2=O)cc1 | . | . | 16.2%[60.1 µM] | . | . | . | .
CC(C)c1ccc(OCc2ccc(C(=O)N(C)C)o2)cc1 | 15.7% | -22.0% | -10.1% | -0.5% | -17.3% | 12.8% | .
CC1=CC(C)(C)NC(=S)N1c1ccccc1C | 2.2% | 55.2% | -9.7% | -16.2% | -5.3% | 0.4% | .
O=C(O)c1c(C(=O)O)c(-c2ccc(Cl)c(Cl)c2)n2c1CSC2 | -16.8%[11.6 µM] | ? | -44.9% | 50.1µM* | -25.8% | ? | . | Pol kappa inh-2=37.7*
C[C@@H]1Cc2c(O)c(O)cc(O)c2C(=O)O1 | -20.9% | ? | 79.4µM* | 22.4µM* | 56.2µM* | 2.82µM* | 67.5*
O=C(NC1CCCCC1)c1sc(=S)n2c1[nH]c(=O)c1ccccc12 | 50.1µM* | -24.7% | -23.4% | 25.1µM* | ? | 17.8µM* | . | Pol kappa inh-2=?
SMILES | WRN helicase inh | Pol iota inh | Pol kappa inh-1 | Pol eta inh-1 | FEN1 inhibitor | POLB inh | Pol eta inh-2 | others
CCCCn1c(SCc2ccc(C(=O)OC)o2)nc2cc(S(N)(=O)=O)ccc21 | -11.1%[57.1 µM] | 4.3% | -4.7% | -5.1% | -15.0% | 0.4% | .
CC(=O)Nc1ccc(/C=C/c2nc3ccccc3s2)cc1 | . | ? | 4.4% | . | ? | . | .
COC(=O)c1c(C)[nH]c(C(=O)COc2ccc3ccc(=O)oc3c2)c1C | -12.9%[11.6 µM] | ? | -37.6% | 44.7µM* | ? | . | ?
CC(C)[C@H](NC(=O)CNC(=O)OC(C)(C)C)C(=O)N[C@H](C=O)C(C)C | . | . | 6.7%[19.4 µM] | . | . | . | .
CCc1ccccc1NC(=O)c1ccc2nc(C(C)C)oc2c1 | . | 31.9% | -8.0%[60.1 µM] | -9.3% | -3.4% | 37.9% | .
COc1ccccc1/C=C/c1nc(C#N)c(NCc2ccccc2)o1 | . | 41.4% | 3.7% | . | -7.3% | 4.6% | .
COc1cccc2c1Oc1ncccc1N(C(=O)CCC(=O)NCc1ccc(F)cc1)C2 | 2.0% | -14.2% | -12.5% | -4.9% | 20.0% | -9.9% | .
COc1ccc(CC(=O)Nc2sc3c(c2C(=O)Nc2ccc(C)cc2)CCCCC3)cc1 | . | -21.5% | -16.4% | ? | 7.8% | ? | ? | Pol kappa inh-2=?
COc1ccc([C@]23Cc4cc(OC)c(OC)cc4C(O2)C2=C(CC(C)(C)CC2=O)O3)cc1 | . | . | . | . | . | 22.9%[22.9 µM] | .
O=C(C[n+]1ccc2ccccc2c1)c1ccc(O)c(O)c1 | . | ? | ? | . | 10.9% | . | .
O=C(Cc1ccc(Br)cc1)N/N=C/c1ccc(-c2cccc(C(=O)O)c2)o1 | -12.8%[11.6 µM] | 22.5% | ? | 22.4µM* | -1.9% | ? | 30.1*

Compound activity deposited in PubChem by National Center for Advancing Translational Sciences (NCATS).
